The text below walks through data of PubChem BioAssay (EPA / NIEHS).

SMILES strings stand for the structures. Inconclusive results are not listed. Activity calls are given as the source filed them. Rule for the calls, unless noted: active = hit-call score of the fitted dose curve at least 0.9, where 1 is the maximum; inconclusive = response in the unintended direction; inactive = score below 0.9.

One experiment has as its system Brachyury (BRA) Protein Expression, Deisenroth Lab, TBXT (gene 6862). Put plainly: CCTE_Deisenroth_DEVTOX-GLR_Pluri_BRA: CCTE's DevTox GLR-Pluri Assay Evaluation of Brachyury (BRA) Protein Expression, Deisenroth Lab (AID 2284429). The essentials:
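RUES2-GLR human pluripotent cells differentiated 48 hours with two chemical exposures 24 hours apart, 10-point series 1 nM–200 uM. Fixed, nuclear-stained, imaged; endpoint is percent BRA+ cells minus 0.2% DMSO control.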
Turning to `O=C1NS(=O)(=O)c2ccccc21`, the compound was called inactive.
For the compound `CCCCc1oc2ccccc2c1C(=O)c1cc(I)c(OCCN(CC)CC)c(I)c1`, the AC50 – broadly, the concentration giving half of the maximal activity seen – is 6.42 µM (active).
As for `CC(=O)Nc1ccc(O)cc1`, the call was inactive.
`CN(C)CCOC(c1ccccc1)c1ccccc1`: the AC50 was 19.8 µM (active).
On to `CN(Cc1cnc2nc(N)nc(N)c2n1)c1ccc(C(=O)N[C@@H](CCC(=O)O)C(=O)O)cc1`, for which the outcome was inactive.

Test system in another experiment: not listed separately
As to the kind of experiment: CCTE_Deisenroth_DEVTOX-GLR_Pluri_CellCount: Viability Assessment in CCTE's DevTox GLR-Pluri Assay Evaluation of Total Cell Counts, Deisenroth Lab (AID 2284430; active = hit-call score of the fitted dose curve at least 0.9, where 1 is the maximum; inactive = score below 0.9). In outline:
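RUES2-GLR human pluripotent cells, seeded 24 h, then differentiated 48 h with two chemical exposures 24 h apart; 10-point series 1 nM - 200 uM. Fixed, nuclear-stained, imaged (5 fields/well); nuclei count as % change vs 0.2% DMSO.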
For `O=C1NS(=O)(=O)c2ccccc21`, the compound was classed as inactive.
For `CCCCc1oc2ccccc2c1C(=O)c1cc(I)c(OCCN(CC)CC)c(I)c1`, the concentration at half-maximal activity (AC50) was 10.6 µM (active).
Turning to `CC(=O)Nc1ccc(O)cc1`, the compound was called inactive.
The same measure, in the same setting: the same measure for `CN(C)CCOC(c1ccccc1)c1ccccc1`: “inactive”; for `CN(Cc1cnc2nc(N)nc(N)c2n1)c1ccc(C(=O)N[C@@H](CCC(=O)O)C(=O)O)cc1`: “inactive”.
